Molecules are shown by their SMILES. Several values for one entry are separate records, joined by “and”; a condition that tells them apart may be missing. Equal values may be shown once. Records with an inconclusive call do not appear. Activity calls are given as the source filed them. Calls come from the whole dose curve; as a rule, active = well fitted activation curve with a large enough effect; inconclusive = small, poorly fitted or top-dose-only effect; inactive = flat fitted curve, though single readings scatter.

In the experiment the target is Lysosomal acid glucosylceramidase (Homo sapiens) (UniProt P04062). Nature of the experiment: qHTS Assay for Inhibitors and Activators of N370S glucocerebrosidase as a Potential Chaperone Treatment of Gaucher Disease: Activity in Non-Mutant Spleen Confirmation for Probe SAR. The conditions noted are these: human spleen homogenate, 4-MU-beta-glucoside fluorescence; series mostly up to 57.5 µM. The text has this: NIH Chemical Genomics Center [NCGC] NIH Molecular Libraries Probe Production Centers Network [MLPCN] MLPCN Grant: MH086442-01 Assay Submitter (PI): Wei Zheng Glucocerebrosidase (GC) catalyzes the hydrolysis of beta-glucocerebroside to glucose and ceramide in lysosomes. Mutations in the glucocerebrosidase gene result in Gaucher disease, an autosomal recessive lysosomal storage disorder. Many of the mutations encountered in patients with Gaucher disease are missense alterations that may cause misfolding, decreased stability and/or mistrafficking of this lysosomal protein. […] These inhibitors include iminosugar analogs and three non-iminosugar inhibitors identified from a previous HTS of 62,000 compounds with the wild type recombinant enzyme. However, the enhancement of enzyme activity by the chaperone action of an enzyme inhibitor must be balanced against the direct inhibition of the enzyme. An enzyme activator could also function as a chaperone by binding to the enzyme and helping to correct its misfolding and mistrafficking. While activators for GC have not yet been identified, they may have better therapeutic potential than inhibitors. Therefore the discovery and development of chemical activators may provide a new strategy for the chaperone therapy. We have optimized a new assay using N370S mutant GC derived from the spleen of a Gaucher patient. […] In addition, the MLPCN compound library has expanded, which increases the chance of finding new and better probes. This confirmation assay tests for compound activity in spleen homogenate containing wildtype enzyme.
Sequence of Lysosomal acid glucosylceramidase (Homo sapiens) (P04062 whole entry, looked up): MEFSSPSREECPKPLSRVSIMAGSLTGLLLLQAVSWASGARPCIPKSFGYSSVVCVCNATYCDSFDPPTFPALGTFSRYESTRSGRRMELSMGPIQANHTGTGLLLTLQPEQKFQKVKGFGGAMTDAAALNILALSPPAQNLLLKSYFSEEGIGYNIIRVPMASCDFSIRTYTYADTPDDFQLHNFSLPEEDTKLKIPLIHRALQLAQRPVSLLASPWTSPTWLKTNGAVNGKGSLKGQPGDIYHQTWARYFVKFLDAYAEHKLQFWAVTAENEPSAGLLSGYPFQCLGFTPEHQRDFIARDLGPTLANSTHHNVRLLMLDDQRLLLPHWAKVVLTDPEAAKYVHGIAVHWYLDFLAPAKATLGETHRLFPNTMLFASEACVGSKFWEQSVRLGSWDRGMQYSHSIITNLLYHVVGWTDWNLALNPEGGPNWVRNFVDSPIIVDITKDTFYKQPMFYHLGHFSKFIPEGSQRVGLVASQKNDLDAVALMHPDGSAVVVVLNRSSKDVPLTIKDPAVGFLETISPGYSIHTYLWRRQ
NCGC Assay Protocol Summary: This is a fluorogenic enzyme assay with 4-methylumbelliferyl-beta-D-glucopyranoside as the substrate and wildtype glucocerebrosidase from human spleen homogenate as the enzyme preparation. Upon the hydrolysis of this fluorogenic substrate, the resulting product, […] which can be detected by a standard fluorescence plate reader. Data were normalized to the controls for basal activity (without enzyme) and 100% activity (with enzyme). The AC50 values were determined from concentration-response data modeled with the standard Hill equation. Assay buffer: 50 mM citric acid (titrated with potassium phosphate to pH 5.0), 100 mM potassium chloride, 10 mM sodium chloride, 1 mM magnesium chloride, 0.01% Tween-20. 1536-well assay protocol: (1) Add 2 ul/well of spleen homogenate (27 ug final) (2) Add 23 nL compounds in DMSO solution. The final titration was 0.5 nM to 58 uM. (3) Add 2 ul of substrate (1 mM final) (4) Incubate at 37C for 40 min. (5) Add 2 ul stop solution (1M NaOH and 1M Glycine mixture, pH 10) (6) Detect the assay plate in a ViewLux plate reader (PerkinElmer) with Ex=365 nm and Em=440nm. Keywords: Glucocerebrosidase, beta-glucosidase, Gaucher Disease, pharmacological chaperone, chaperone therapy, high throughput screening, glucocerebrosidase inhibitor, MLSMR, MLSCN, NIH Roadmap, qHTS and NCGC
`Cc1ccc(NC(=O)c2cnn3c(C)cc(C)nc23)c(C)c1`: the Potency is 8.19 µM (active). The result for `Cc1ccc(NC(=O)c2cnn3c(C)cc(C)nc23)cc1` reads 3.26 µM (active); that for `Cc1cc(C)n2ncc(C(=O)Nc3ccc4c(c3)OCO4)c2n1`, 13 µM (active). Regarding `CNC(=O)c1cnn2c(C)cc(C)nc12`, the Potency entry was “inactive”. For `Cc1cc(C)n2ncc(C(=O)Nc3ccncc3)c2n1`, the Potency result was “inactive”.

For the compound `Cc1cc(C)n2ncc(C(=O)Nc3ccc4c(c3)CCC4)c2n1`, the Potency is 2.91 µM (active). `Cc1cc(C)n2ncc(C(=O)Nc3cccc(C#N)c3)c2n1`: the Potency entry is “inactive”.

As for `Cc1cc(C)n2ncc(C(=O)Nc3ccc(C(F)(F)F)cc3)c2n1`, the Potency is 1.46 µM (active).

Turning to `Cc1cc(C)n2ncc(C(=O)Nc3ccc(S(C)(=O)=O)cc3)c2n1`, the Potency entry is “inactive”. On to `Cc1cc(C)n2ncc(C(=O)N3CCCC3)c2n1`, for which the Potency result is “inactive”. In the case of `CC(=O)Nc1ccc(NC(=O)c2cnn3c(C)cc(C)nc23)cc1`, the Potency result was “inactive”. `O=C(Nc1ccccc1Sc1ccccc1)c1cnn2c1NC(=C1CC1)C=C2C(F)F`: the Potency is 4.61 µM (active). In the case of `C#Cc1ccc(NC(=O)c2cnn3c(C)cc(C)nc23)cc1` it was 0.41 µM (active). With `Cc1cccc(NC(=O)c2cnn3c(C)cc(C)nc23)c1`, the Potency was 8.19 µM (active).

In the case of `Cc1cc(C)n2ncc(C(=O)Nc3ccc(Br)cc3)c2n1`, the Potency is 2.06 µM (active). Consider `Cc1cc(C)n2ncc(C(=O)NC3CCC(C(C)(C)C)CC3)c2n1` (stereo not drawn), for which the Potency was 11.6 µM (active) and 2.06 µM (active). On to `COc1ccc(NC(=O)c2cnn3c(C)cc(C)nc23)cc1`, for which the Potency is 20.6 µM (active). For `COc1ccc(NC(=O)c2cnn3c(C)cc(C)nc23)cc1OC`, the Potency entry was “inactive”. In the case of `Cc1cc(C)n2ncc(C(=O)NC(C)C)c2n1` it was “inactive”.

As to `CC(=O)Nc1ccccc1NC(=O)c1cnn2c(C)cc(C)nc12`, the Potency entry is “inactive”. The result for `CCc1ccc(NC(=O)c2cnn3c(C)cc(C)nc23)cc1` reads 2.91 µM (active).

For `Cc1cc(C)n2ncc(C(=O)Nc3ccc(C)c(C)c3)c2n1`, the Potency was 4.11 µM (active). In the case of `Cc1cc(C)n2ncc(C(=O)Nc3ccc4c(c3)OCCO4)c2n1` it was 13 µM (active).

Source of the values: PubChem BioAssay AID488849 (National Center for Advancing Translational Sciences (NCATS), 2010).
